Records with an inconclusive call do not appear. Entries that show only a call come without a potency. More than one record can exist for a structure, and the calls need not agree. The source made the active and inactive calls. Calls come from the whole dose curve; as a rule, active = well fitted activation curve with a large enough effect in the repeat runs; inconclusive = weak or mixed curves, or effect the other way; inactive = no such curve, though single readings can be large or run the other way.

Experimental findings from PubChem BioAssay (Tox21) are described below.
Potency is the fitted concentration of half-maximal effect.

The first test in a line: qHTS assay to identify small molecule agonists of the retinoic acid receptor (RAR) signaling pathway (AID 1159553). Conditions: C3RL4 RARE luciferase reporter, agonist, 6 h; activation: at 73.3 µM (top of the series) unless noted. The text has this:
National Center for Advancing Translational Sciences [NCATS] NIH Chemical Genomics Center [NCGC] U.S. Environmental Protection Agency [EPA] National Institutes of Environmental Health Sciences [NIEHS] National Toxicology Program [NTP] Assay overview: All-trans Retinoic acid (atRA) is the potent natural metabolite of retinol and plays an important role in normal embryonic development and maintenance of cellular phenotype in adult animals. atRA is the activating ligand for the retinoic acid receptors (RARs) which form heterodimers with retinoid X receptors (RXRs) on the retinoic acid response element (RARE). Through activation of the RAR/RXRs nuclear receptors, atRA regulates the transcription of a large number of protein-coding genes and regulatory RNAs. Intracellular levels of atRA are controlled by the retinol signaling pathway (RSP) that regulates the biosynthesis and catabolism of atRA to maintain physiological levels. Chemicals that interfere with the RSP can cause abnormal intracellular levels of atRA and therefore are potential developmental toxicants. To assess compounds for the potential adverse effect on embryonic development through interfering with retinol signaling, a cell-based RARE luciferase reporter gene assay was used. C3RL4 cell line (OARSA/CFSAN/FDA, Laurel, MD) was used to screen Tox21 10K compound library for identifying activators of the RSP.
Assay Protocol Summary: C3RL4 cells were seeded at 1,000/well in 5 uL of assay medium into white solid 1,536-well tissue culture plates (Greiner Bio-One North America Inc. Monroe, NC) using a Multidrop Combi (Thermo Scientific, Waltham, MA) dispenser. After incubation at 37 C and 5% CO2 for an overnight, 23 nL of compounds dissolved in DMSO, positive control or DMSO only were transferred by a Pintool station (Kalypsys, San Diego, CA). After 6 hr incubation at 37 C and 5% CO2, 5 uL of Amplite Luciferase reagent (AAT Bioquest Inc. Sunnyvale, CA) was added to each assay plate using a Flying Reagent Dispenser (FRD) (Aurora Discovery, San Diego, CA). Luminescence was quantified on a ViewLux plate reader (PerkinElmer, Waltham, MA) after 30 min incubation at room temperature.
On to `CCCCCCCCC(=O)O`, for which the Potency entry was “inactive”.

On to `CC/C=C(\C(=O)N[C@@H]1C(=O)N2C(C(=O)OCOC(=O)C(C)(C)C)=C(COC(N)=O)CS[C@H]12)c1csc(N)n1`, for which the Potency entry is “inactive”.

`CC/C(C)=N/O`: the Potency result is “inactive”.

Regarding `CCCOCC(C)O` (stereo not given), the Potency entry is “inactive”.

As to `COc1c(Cl)ccc(Cl)c1C(=O)O`, the Potency entry was “inactive”.

For the compound `NC1CCCCC1N` (stereo not given), the Potency entry was “inactive”.

In the case of `O=c1c(O)c(-c2ccc(O)c(O)c2)oc2cc(O)cc(O)c12`, the Potency was 61.2 µM (active).

For the compound `Cc1cccc(C)c1[N+](=O)[O-]`, the Potency result is “inactive”.

For `O=C1OC(=O)c2c(Cl)c(Cl)c(Cl)c(Cl)c21`, the Potency entry is “inactive”.

Regarding `O=C1C(N(CO)C(=O)NCO)N(CO)C(=O)N1CO` (stereo not given), the Potency result was “inactive”.

For `CN1CCCC1=O`, the activation was -0.377% [at 94.8 µM] (active).

In the case of `CC(=O)c1nccs1`, the Potency entry is “inactive”.

Regarding `C=C(CC(=O)O)C(=O)O`, the Potency entry was “inactive”.

Regarding `CC(=O)OC[C@H]1O[C@@](COC(C)=O)(O[C@H]2O[C@H](COC(C)=O)[C@@H](OC(C)=O)[C@H](OC(C)=O)[C@H]2OC(C)=O)[C@@H](OC(C)=O)[C@@H]1OC(C)=O`, the Potency entry is “inactive”.

Turning to `COc1ccc2cc3[n+](cc2c1OC)CCc1cc2c(cc1-3)OCO2`, the Potency result is “inactive”.

Regarding `Cc1cc(C)cc(O)c1`, the Potency result is “inactive”.

For the compound `O=[N+]([O-])c1ccccc1C(F)(F)F`, the Potency entry is “inactive”.

As to `C[n+]1ccn(CCO)c1`, the Potency result is “inactive”.

For `OB(O)O`, the Potency result is “inactive”.

As to `CC(=O)OC(C)(C)C1CC=C(C)CC1` (stereo not given), the Potency entry is “inactive”.

With `Cc1ccc(C(C)C)cc1`, the Potency entry is “inactive”.

In the case of `OCC(O)CS` (stereo not given), the Potency entry is “inactive”.

Turning to `Nc1cccc(N)n1`, the Potency entry was “inactive”.

Consider `OC[C@H]1O[C@@H](Oc2ccc(O)cc2)[C@H](O)[C@@H](O)[C@@H]1O`, for which the Potency result was “inactive”.

As for `CCCCC(=O)O`, the Potency entry was “inactive”.

Regarding `COC(=O)CCCCC(=O)OC`, the Potency result was “inactive”.

As for `O=C(O)C1=NN(c2ccc(S(=O)(=O)O)cc2)C(=O)C1`, the Potency result was “inactive”.

Take `CCCOC(=O)NCCCN(C)C`: the Potency entry is “inactive”.

Turning to `CC(COCC(C)OC(=O)c1ccccc1)OC(=O)c1ccccc1` (stereo not given), the Potency entry was “inactive”.

For the compound `CCCCCNCCCCC`, the Potency entry was “inactive”.

With `N#CCC(=O)O`, the Potency result is “inactive”.

In the case of `CN1Cc2c(N)cccc2C(c2ccccc2)C1` (stereo not given), the Potency result was “inactive”.

In the case of `C=CC(C)(C)C`, the Potency entry was “inactive”.

Turning to `CCCCCC(C)=O`, the Potency entry is “inactive”.

On to `CCOC(=O)c1ccc(O)cc1`, for which the Potency result is “inactive”.

For the compound `COc1c2ccoc2cc2oc(=O)ccc12`, the Potency entry is “inactive”.

On to `O=c1n(CCCN2CCN(c3cccc(Cl)c3)CC2)nc2ccccn12`, for which the Potency result was “inactive”.

For the compound `O=C1CCCCCCCCCCC1`, the Potency result was “inactive”.

For `O=C(Cl)c1ccc(C(=O)Cl)cc1`, the Potency entry was “inactive”.

Staying with this test, now noted: C3RL4 RARE luciferase reporter, agonist, 6 h; at 73.3 µM (top of the series).
Regarding `CN1CCCC1=O`, the activation is 0.131% (inactive).
